Source: the supplement of paper PMC6555819

Columns and labels:
Experiment in all cases: PBM binding z-score (relative to random genomic background probes); higher = stronger binding; sequences stand for … in GC…GCGATTGACAGCGTAGAATGAAGG
[1] = system: RARb homodimer (NR concentration 270 nM)
Procedure, shortened: (§1)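 For binding z-scores, the reference was random background probes on custom Agilent 4×180K protein-binding microarrays. These arrays were incubated 1 h with ligand-free nuclear receptor dimers in PBS pH 7.4, 2% milk, 0.02% Triton X-100, 1 mM DTT, 0.2 mg/mL BSA and 0.4 mg/ml salmon testes DNA. Fluorescence was scanned after antibody detection of each partner (one per run) and regression-normalized.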

[2] = system: RARg:RXRa (NR concentration 270 nM, RXRa partner concentration 90 nM)
Procedure, shortened: as §1

[3] = system: RARg homodimer (NR concentration 270 nM)
Procedure, shortened: as §1

[4] = system: RXRa DBDmut IVT, anti-RXR (DBD mutation: RXRa K156A/R161A, NR concentration 90 nM)
Procedure, shortened: as §1

[5] = system: RXRa homodimer (NR concentration 180 nM)
Procedure, shortened: as §1

[6] = system: THRa:RXRa (NR concentration 90 nM, RXRa partner concentration 90 nM)
Procedure, shortened: as §1

[7] = system: THRa homodimer (NR concentration 90 nM)
Procedure, shortened: as §1

[8] = system: VDR homodimer (NR concentration 270 nM)
Procedure, shortened: as §1

Row | Sequence | PBM binding z-score [1] | PBM binding z-score [2] | PBM binding z-score [3] | PBM binding z-score [4] | PBM binding z-score [5] | PBM binding z-score [6] | PBM binding z-score [7] | PBM binding z-score [8]
1 | GAGACTGGGGCATCAGCAGGTTACCATAACTTAA | 1.46 | 0.941 | 0.703 | 0.142 | 0.509 | 1.3 | 0.361 | -0.0346
2 | TTACCAAGTTGAGCTGAGGTCGTTGATCCAACTC | 0.944 | 0.311 | 0.0622 | 0.245 | 0.839 | 4.34 | 1.77 | 2.04
3 | ACTATTAGTTGAGACGAGGTCAACCGATAGGTTG | 4.05 | 3.81 | 3.37 | 1.57 | 4.82 | 4.73 | 3.82 | 3.21
4 | GCATATAGGTAAGACAAGGTGAAAGTCCGATTGT | 0.617 | 0.376 | 0.405 | 0.267 | 0.545 | 3.81 | 0.676 | -0.12
5 | TAACCTAGGTCATTCAGGGGCCAGTATAGAAAGC | 3.95 | 6.73 | 5.25 | 2.62 | 3.87 | 3.83 | 1.26 | 2.58
6 | CGAACTAGGTCATTGACAGGACAGTGAATAGTAA | 2.71 | 4.63 | 4.21 | 2.33 | 2.61 | 2.98 | 0.802 | 0.793
7 | ACCGACAGGTGAGTGAAGGTAACTCAGCTGGACG | -0.286 | 0.0773 | 0.407 | -0.459 | 0.0984 | 1.56 | -0.918 | -1
